Screening data (PubChem)
pPAFAH inh: pPAFAH (human) enzyme inhibition; inhibition, % at 3.39 µM; Q13093; recombinant pPAFAH, FP-rhodamine probe fluorescence polarization; 330,000 compounds, 1.5% hits;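 active = inhibition above the mean inhibition across the screen plus 3 SD, cut at about 25% in these data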;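 note: inhibitors block binding of the rhodamine activity-based probe so polarization drops; 0% = enzyme with DMSO and 100% = wells lacking pPAFAH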
PfM18AAP inh-1: blocks P. falciparum M18 aspartyl aminopeptidase; recombinant PfM18AAP, H-Glu-NHMec fluorogenic cleavage; inhibition, % at 7.35 µM; 290,000 compounds, 1.2% hits; AID 1822;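 active = inhibition above the campaign mean inhibition over all tested compounds plus 3 SD, cut at about 28% in these data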;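 note: 0% = plate median of test compound wells and 100% = 2 mM ZnCl2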
PAFAH1B3 inh: PAFAH1B3 (human) inhibition; recombinant PAFAH1B3, FP-rhodamine probe, fluorescence polarization; inhibition, % at 3.39 µM; 340,000 compounds, 0.28% hits; AID 492972;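 active = inhibition above the screen-wide average of all tested compounds plus 3 SD, cut at about 25% in these data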;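 note: 0% = enzyme with DMSO only and 100% = wells lacking PAFAH1B3 protein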
Pemphigus Ab inh: blocks pemphigus antibody binding to human desmoglein-3 | P32926 | binding (percent of control), % at 10 µM | AID 588358 | 310,000 compounds, 0.48% hits | DSG3-coupled beads, scFv-anti-DSG3-GFP binding, flow cytometry; stronger effect = lower value;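 active = binding more than 3 SD below its plate's average and above zero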
Target sequence (P32926 whole entry, looked up): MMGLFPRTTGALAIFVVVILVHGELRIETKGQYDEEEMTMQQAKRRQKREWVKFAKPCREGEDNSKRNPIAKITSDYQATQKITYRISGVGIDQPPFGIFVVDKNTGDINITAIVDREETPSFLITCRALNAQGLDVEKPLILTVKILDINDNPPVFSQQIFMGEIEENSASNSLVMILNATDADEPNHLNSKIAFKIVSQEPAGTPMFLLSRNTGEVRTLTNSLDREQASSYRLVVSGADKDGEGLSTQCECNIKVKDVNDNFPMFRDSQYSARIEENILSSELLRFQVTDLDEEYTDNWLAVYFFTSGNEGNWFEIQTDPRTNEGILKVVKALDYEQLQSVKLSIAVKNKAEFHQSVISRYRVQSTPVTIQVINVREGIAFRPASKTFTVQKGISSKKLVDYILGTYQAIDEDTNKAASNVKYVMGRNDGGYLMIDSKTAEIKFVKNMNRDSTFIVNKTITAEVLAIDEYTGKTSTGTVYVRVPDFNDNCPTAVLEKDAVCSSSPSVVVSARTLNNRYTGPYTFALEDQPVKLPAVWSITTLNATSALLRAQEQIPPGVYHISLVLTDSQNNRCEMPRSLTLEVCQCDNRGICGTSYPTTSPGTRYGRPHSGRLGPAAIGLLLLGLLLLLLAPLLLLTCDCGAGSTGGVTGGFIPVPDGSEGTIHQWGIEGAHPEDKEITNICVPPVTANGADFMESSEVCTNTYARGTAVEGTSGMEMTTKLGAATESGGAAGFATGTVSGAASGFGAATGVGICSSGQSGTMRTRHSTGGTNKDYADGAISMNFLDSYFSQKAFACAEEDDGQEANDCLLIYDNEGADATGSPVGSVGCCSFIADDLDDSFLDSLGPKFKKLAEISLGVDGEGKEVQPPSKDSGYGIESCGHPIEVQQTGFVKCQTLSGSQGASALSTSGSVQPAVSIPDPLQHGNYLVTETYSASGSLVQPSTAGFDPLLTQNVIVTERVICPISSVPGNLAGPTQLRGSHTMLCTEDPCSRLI
PAFAH1B2 FP inh: inhibitors of human PAFAH1B2 | P68402 | recombinant PAFAH1B2, FP-rhodamine activity probe, fluorescence polarization | inhibition, % at 3.39 µM | 340,000 compounds, 1.2% hits | AID 492953;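 active = inhibition above the mean of all tested compounds plus 3 SD, cut at about 24% in these data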;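 note: 0% = enzyme with DMSO and 100% = wells lacking PAFAH1B2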
PAFAH2 inh: PAFAH2 (human) inhibition; recombinant PAFAH2, FP-rhodamine activity probe, fluorescence polarization; Q99487; 340,000 compounds, 0.99% hits; inhibition, % at 3.39 µM; AID 492956;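 active = inhibition above the mean over all tested compounds plus 3 SD, cut at about 30% in these data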;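 note: inhibitors block probe labeling of enzyme so polarization drops; 0% = enzyme with DMSO and 100% = wells lacking PAFAH2 protein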
PfM18AAP inh-2: confirmation of Plasmodium falciparum M18 aspartyl aminopeptidase inhibitors; shares compounds with PfM18AAP inh-1; recombinant PfM18AAP, H-Glu-NHMec fluorogenic cleavage; inhibition, % at 7.35 µM; 2,400 compounds, 28% hits;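 active = mean inhibition over replicate wells above the hit cutoff set for the earlier primary screen, cut at about 29% in these data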;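 note: 0% = median of test compound wells and 100% = 2 mM ZnCl2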
CTSL1 counter: counter-screen for PFM18AAP inhibitors: confirmation of human cathepsin L inhibitors. shares compounds with PfM18AAP inh-1. purified cathepsin L1, Z-Leu-Arg-MCA fluorescence. inhibition, % at 5.96 µM. 2,400 tested, under 10 active. AID 2178;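 active = average inhibition across replicates above the hit cutoff set in the earlier primary screen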;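 note: 0% = median of test compound wells and 100% = Z-Phe-Ala-diazomethylketone 1 µM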
The depositor's hits bear a star; x = not tested or not shown. In the library only some 3.8% were active in any assay of this set; here they are far more common.

SMILES	pPAFAH inh	PfM18AAP inh-1	PAFAH1B3 inh	Pemphigus Ab inh	PAFAH1B2 FP inh	PAFAH2 inh	PfM18AAP inh-2	CTSL1 counter
O=C(O)CN1C(=O)/C(=C\c2cccc(OCc3ccccc3F)c2)SC1=S	-14	6	10	97	12	11	x	x
Cc1cccnc1NC(=S)NCCc1ccccc1	4	42*	1	93	6	9	1	1
CCOc1c(Nc2ccccc2O)c(=O)c1=O	-2	35*	5	104	-2	8	-28	1
O=C(NCc1cccs1)c1ccc(S(=O)(=O)N2CCCCC2)cc1	3	2	5	96	4	-5	x	x
C/C(=N\Nc1ccc(Cl)c(C(=O)O)c1)c1ccc2c(c1)OCO2	2	27	2	105	7	7	x	x
O=[N+]([O-])c1ccc(S(=O)(=O)Nc2nc3ccccc3nc2Nc2ccccc2)cc1	-3	-7	x	102	x	x	x	x
O=C(NNc1nc2c(F)cc(F)cc2s1)c1ccccc1	2	39*	10	100	9	5	23	2
CC(Sc1ncn[nH]1)C(=O)NCc1ccccc1 (centres undefined)	-1	35*	-5	101	-3	-3	17	-1
COc1cc(=O)n(C)c2ccccc12	-3	3	6	100	1	6	x	x
CCc1c(C)sc(NC(=O)c2cc(CC(C)C)on2)c1C#N	3	13	-9	81	17	6	x	x
O=C(NNC(=O)c1cccc(S(=O)(=O)Nc2ccccc2F)c1)c1ccncc1	x	x	x	99	x	x	x	x
COc1ccc(C(=O)c2coc3c2C(=O)C(=O)c2ccccc2-3)cc1	19	15	11	108	5	15	x	x
COc1cc(C2c3sc(=O)[nH]c3SC3C(=O)N(c4ccc(Br)cc4)C(=O)C32)ccc1O (centres undefined)	13	28*	-6	99	1	-2	x	x
NS(=O)(=O)c1ccc(Nc2nc(-c3ccc(O)cc3)cs2)cc1	15	45*	16	97	11	1	44*	-2
Cc1nnc(N/N=C/c2cc(C)n(-c3ccc(F)cc3)c2C)n1N	5	53*	11	95	1	-1	23	-6
CN1CCN(C(=O)CCn2c(=S)[nH]c3ccccc3c2=O)CC1	x	x	x	101	x	x	x	x
CCOC(=O)c1cc(C(=O)Nc2sc3c(c2C#N)CCCC3)nn1C	5	37*	7	101	3	-2	-39	-4
Cc1ccc(C(=O)NCC(=O)OCC(=O)c2cc(C)n(Cc3ccco3)c2C)cc1	12	-16	5	113	2	0	x	x
CCC(=O)NNc1nc2c(Cl)cccc2s1	9	33*	17	106	10	-1	19	-3
Cc1ccc(S(=O)(=O)N2Cc3ccccc3CC2C(=O)Nn2cnnc2)cc1 (centres undefined)	7	41*	-7	124	3	-10	36*	-3
S=C1NC(c2ccccc2)N2C(=S)NC(c3ccccc3)N12 (centres undefined)	4	38*	0	104	4	9	-42	-1
CC(C(=O)Nc1ccccc1-c1ccccc1)N(C)Cc1nc2ccccc2c(=O)[nH]1 (centres undefined)	6	-2	3	103	0	-6	x	x
CC[n+]1c(C)sc2c3ccsc3ccc21	2	55*	4	99	3	-7	9	6
COc1cc2c(cc1OC)C(O)=CC(=O)C2=O	x	x	x	111	x	x	x	x
Cc1ccc(NC(=S)Nn2cnnc2)cc1	-1	77*	11	97	2	9	67*	0
SMILES	pPAFAH inh	PfM18AAP inh-1	PAFAH1B3 inh	Pemphigus Ab inh	PAFAH1B2 FP inh	PAFAH2 inh	PfM18AAP inh-2	CTSL1 counter
Cn1c(C(=O)c2ccncc2)cc2ccccc21	12	-1	-1	94	3	4	x	x
O=C(NNc1nc2c(F)cccc2s1)C1=COCCO1	4	44*	13	90	4	2	11	-1
CC1CCCN(C(=O)c2nn(C)c3c2CSc2ccccc2-3)C1 (centres undefined)	6	42*	4	95	8	1	2	-1
O=C(O)c1ccc(N/N=C/c2c(F)cccc2Cl)cc1	6	39*	3	92	2	6	-9	5
C/C(=N\Nc1nc(C)cc(-c2ccccc2)n1)c1ccc(C)o1	7	52*	4	98	6	-1	-34	-1
C=CCN(CC=C)C(=O)COC(=O)c1ccc(Sc2ncn[nH]2)c([N+](=O)[O-])c1	7	84*	3	115	6	6	80*	-1
COc1cc(C(=S)N2CCCCC2)ccc1O	1	36*	0	102	-3	1	-22	-4
Cc1cc(C)c2c(=O)n(CC(=O)Nc3ccc(Cl)cc3)sc2n1	-4	57*	-4	74	4	-5	47*	7
COc1ccc([C@H]2CC(=O)C=C(c3ccc(OC)cc3OC)C2)cc1	1	x	-6	97	2	1	x	x
O=C(CSc1ccccc1)N1CCN(c2ccc(F)cc2)CC1	7	x	3	110	5	2	x	x
C=CCOc1ccc(/C=C/C(=O)OCC(=O)NCCCc2ccccc2)cc1	9	x	-4	106	0	17	x	x
CCC(CO)Oc1cc(NCc2ccccc2)c2ncn(C(C)C)c2c1 (centres undefined)	7	x	11	110	4	-5	x	x
Cc1cccc2sc(NNC(=O)c3ccc(S(=O)(=O)N4CCCC(C)C4)cc3)nc12 (centres undefined)	11	38*	10	101	6	2	-24	2
Cc1c(C(=O)O)cccc1-n1c(C)cc(/C=N/Nc2ccc([N+](=O)[O-])cn2)c1C	17	59*	6	100	-2	6	-17	6
CCC(=O)NNc1nc2c(C)cccc2s1	0	48*	1	x	-1	-7	23	-4
CCc1nnc(NC(=O)c2ccc(S(=O)(=O)N3CCCC(C)C3)cc2)s1 (centres undefined)	9	-6	15	95	8	5	x	x
Oc1ccc(/C=N/Nc2cccc(Cl)n2)c(O)c1	6	58*	12	98	11	-9	57*	7
COc1cccc(-c2cc(C(=O)Nn3cnnc3)c3ccccc3n2)c1	2	64*	1	98	21	5	62*	-1
O=C(COC(=O)c1ccccc1O)NCCC1=CCCCC1	6	-14	3	102	0	1	x	x
CCN(CC)c1ccc(C=Nc2ccc(N(C)C)cc2)c(O)c1	16	19	-23	142	-16	-14	x	x
